Measurements from PubChem BioAssay AID1159580 (chemical genetic matrix, 2015).
The whole screen tested about 5,500 compounds, of which about 2,000 (36%) were called active. Roughly 18% stayed inconclusive and do not appear here. Rule as the data show it: active = normalized growth mostly below about 0.91 (no sharp cut-off); inconclusive = no clear call, values can overlap the other calls; inactive = mostly above about 0.92. The list shows a part of the results.

Assay: chemical genetic growth profiling, strain panel (AID 1159580);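 also: tested at 20 µM; growth read once vehicle control cultures reached saturation at 30 °C; 1 = growth at the plate median or of vehicle wells; lower values mean less growth of the strain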
Conditions: growth OD
[1] = S. cerevisiae deletion strains, locus YDL101C, strain DUN1, hits give low values
[2] = S. cerevisiae deletion strains, locus YHR030C, strain SLT2, hits give low values
[3] = S. cerevisiae deletion strains, locus YAL013W, strain DEP1, hits give low values
[4] = S. cerevisiae deletion strains, locus YBR229C, strain ROT2, hits give low values
[5] = S. cerevisiae deletion strains, locus YDR150W, strain NUM1, hits give low values
[6] = S. cerevisiae deletion strains, locus YEL061C, strain CIN8, hits give low values
[7] = S. cerevisiae deletion strains, locus YGR078C, strain PAC10, hits give low values
[8] = S. cerevisiae deletion strains, locus YHR087W, strain rtc3, hits give low values
[9] = S. cerevisiae deletion strains, locus YJR043C, strain POL32, hits give low values
[10] = S. cerevisiae deletion strains, locus YJR075W, strain HOC1, hits give low values
[11] = S. cerevisiae deletion strains, locus YLR039C, strain RIC1, hits give low values
[12] = S. cerevisiae deletion strains, locus YLR058C, strain SHM2 (second series), hits give low values
[13] = S. cerevisiae deletion strains, locus YLR085C, strain ARP6, hits give low values
[14] = S. cerevisiae deletion strains, locus YLR262C, strain YPT6, hits give low values
[15] = S. cerevisiae deletion strains, locus YML094W, strain GIM5, hits give low values
[16] = S. cerevisiae deletion strains, locus YMR219W, strain ESC1, hits give low values
[17] = S. cerevisiae deletion strains, locus YMR263W, strain SAP30, hits give low values
[18] = S. cerevisiae deletion strains, locus YNL153C, strain GIM3, hits give low values
[19] = S. cerevisiae deletion strains, locus YNL298W, strain CLA4 (second series), hits give low values
[20] = S. cerevisiae deletion strains, locus YNL322C, strain KRE1, hits give low values
[21] = S. cerevisiae deletion strains, locus YNR030W, strain Alg12, hits give low values
[22] = S. cerevisiae deletion strains, locus YOL006C, strain TOP1, hits give low values
[23] = S. cerevisiae deletion strains, locus YPL055C, strain LGE1, hits give low values
[24] = S. cerevisiae deletion strains, locus YPL241C, strain CIN2, hits give low values
[25] = S. cerevisiae deletion strains, locus YPR135W, strain CTF4, hits give low values
[26] = S. cerevisiae strains, strain wild type, hits give low values

Measured: normalized growth

FC(F)(F)c1c2c(nc3cc(-c4ccco4)nn13)CCC2
inactive: S. cerevisiae deletion strains, locus YAR019C, strain CDC15, hits give low values 0.965 | S. cerevisiae deletion strains, locus YBL105C, strain PKC1, hits give low values 0.973 | S. cerevisiae deletion strains, locus YBR135W, strain CKS1, hits give low values 0.964 | S. cerevisiae deletion strains, locus YBR136W, strain MEC1, hits give low values 0.971 | S. cerevisiae deletion strains, locus YBR160W, strain CDC28, hits give low values 0.975 | S. cerevisiae deletion strains, locus YDL017W, strain CDC7, hits give low values 0.971 | S. cerevisiae deletion strains, locus YDL028C, strain MPS1, hits give low values 0.971 | [1] 0.967 | S. cerevisiae deletion strains, locus YDL108W, strain KIN28, hits give low values 0.967 | S. cerevisiae deletion strains, locus YDL132W, strain cdc53, hits give low values 0.96 | S. cerevisiae deletion strains, locus YDL214C, strain PRR2, hits give low values 0.9 | S. cerevisiae deletion strains, locus YDR052C, strain DBF4, hits give low values 0.966 | S. cerevisiae deletion strains, locus YDR054C, strain cdc34, hits give low values 0.952 | S. cerevisiae deletion strains, locus YDR226W, strain ADK1, hits give low values 0.968 | S. cerevisiae deletion strains, locus YDR477W, strain SNF1, hits give low values 0.882 | S. cerevisiae deletion strains, locus YER123W, strain YCK3, hits give low values 0.858 | S. cerevisiae deletion strains, locus YER133W, strain GLC7, hits give low values 0.912 | S. cerevisiae deletion strains, locus YFL009W, strain cdc4, hits give low values 0.968 | S. cerevisiae deletion strains, locus YFL029C, strain CAK1, hits give low values 0.96 | S. cerevisiae deletion strains, locus YFR003C, strain YPI1, hits give low values 0.976 | S. cerevisiae deletion strains, locus YFR019W, strain FAB1, hits give low values 0.959 | S. cerevisiae deletion strains, locus YFR028C, strain CDC14, hits give low values 0.969 | S. cerevisiae deletion strains, locus YGR040W, strain KSS1, hits give low values 0.875 | S. cerevisiae deletion strains, locus YGR052W, strain FMP48, hits give low values 0.942 | S. cerevisiae deletion strains, locus YGR092W, strain DBF2, hits give low values 0.815 | S. cerevisiae deletion strains, locus YHR079C, strain IRE1, hits give low values 0.891 | S. cerevisiae deletion strains, locus YHR082C, strain KSP1, hits give low values 0.896 | S. cerevisiae deletion strains, locus YHR205W, strain SCH9, hits give low values 0.825 | S. cerevisiae deletion strains, locus YIL147C, strain SLN1, hits give low values 0.971 | S. cerevisiae deletion strains, locus YJL095W, strain BCK1, hits give low values 0.819 | S. cerevisiae deletion strains, locus YJL128C, strain PBS2, hits give low values 0.92 | S. cerevisiae deletion strains, locus YJL157C, strain FAR1, hits give low values 0.869 | S. cerevisiae deletion strains, locus YJR016C, strain ILV3, hits give low values 0.973 | S. cerevisiae deletion strains, locus YJR066W, strain TOR1 (second series), hits give low values 0.987 | S. cerevisiae deletion strains, locus YJR066W, strain TOR1, hits give low values 0.833 | S. cerevisiae deletion strains, locus YKL048C, strain ELM1, hits give low values 0.941 | S. cerevisiae deletion strains, locus YKL067W, strain YNK1, hits give low values 0.879 | S. cerevisiae deletion strains, locus YKL101W, strain HSL1, hits give low values 0.928 | S. cerevisiae deletion strains, locus YKL193C, strain SDS22, hits give low values 0.959 | S. cerevisiae deletion strains, locus YKL203C, strain TOR2, hits give low values 0.901 | S. cerevisiae deletion strains, locus YLR133W, strain CKI1, hits give low values 0.884 | S. cerevisiae deletion strains, locus YLR403W, strain SFP1, hits give low values 0.855 | S. cerevisiae deletion strains, locus YML070W, strain DAK1, hits give low values 0.906 | S. cerevisiae deletion strains, locus YMR001C, strain CDC5, hits give low values 0.966 | S. cerevisiae deletion strains, locus YMR205C, strain PFK2 (second series), hits give low values 0.891 | S. cerevisiae deletion strains, locus YMR277W, strain FCP1, hits give low values 0.963 | S. cerevisiae deletion strains, locus YNL006W, strain LST8, hits give low values 0.97 | S. cerevisiae deletion strains, locus YNL020C, strain ARK1, hits give low values 0.851 | S. cerevisiae deletion strains, locus YNL161W, strain CBK1, hits give low values 0.974 | S. cerevisiae deletion strains, locus YNL183C, strain NPR1, hits give low values 0.816 | S. cerevisiae deletion strains, locus YNL207W, strain RIO2, hits give low values 0.96 | S. cerevisiae deletion strains, locus YNL222W, strain SSU72, hits give low values 0.97 | S. cerevisiae deletion strains, locus YNL307C, strain MCK1 (second series), hits give low values 0.861 | S. cerevisiae deletion strains, locus YOL078W, strain AVO1, hits give low values 0.961 | S. cerevisiae deletion strains, locus YOL136C, strain PFK27, hits give low values 0.884 | S. cerevisiae deletion strains, locus YOR061W, strain CKA2, hits give low values 0.865 | S. cerevisiae deletion strains, locus YOR119C, strain RIO1, hits give low values 0.921 | S. cerevisiae deletion strains, locus YOR231W, strain MKK1, hits give low values 0.883 | S. cerevisiae deletion strains, locus YOR329C, strain SCD5, hits give low values 0.976 | S. cerevisiae deletion strains, locus YPL031C, strain PHO85, hits give low values 0.869 | S. cerevisiae deletion strains, locus YPL153C, strain RAD53, hits give low values 0.889 | S. cerevisiae deletion strains, locus YPL204W, strain HRR25, hits give low values 0.87 | S. cerevisiae deletion strains, locus YPL209C, strain IPL1, hits give low values 0.972 | S. cerevisiae deletion strains, locus YPL256C, strain CLN2, hits give low values 0.891 | S. cerevisiae deletion strains, locus YPR025C, strain CCL1, hits give low values 0.968 | S. cerevisiae deletion strains, locus YPR106W, strain ISR1, hits give low values 0.959 | S. cerevisiae deletion strains, locus YPR111W, strain DBF20, hits give low values 0.958 | S. cerevisiae deletion strains, strain NNK1, hits give low values 0.959 | S. cerevisiae deletion strains, strain TSCII, hits give low values 0.969
active: [2] 0.702 | S. cerevisiae deletion strains, locus YLR113W, strain HOG1, hits give low values 0.802

FC(F)(F)c1cc(-c2ccc(Cl)cc2)nc2cc(C3CC3)nn12
inactive: [3] 1.03 | [4] 1.01 | [1] 1.03 | [5] 0.99 | [6] 1 | [7] 1.03 | [2] 1.16 | [8] 1.02 | S. cerevisiae deletion strains, locus YJL187C, strain SWE1, hits give low values 1.01 | [9] 1.04 | [10] 1.01 | [11] 1.01 | [12] 1.02 | [13] 1.05 | [14] 1.06 | [15] 1.02 | [16] 1.01 | [17] 1.01 | [18] 1.02 | [19] 1.05 | [20] 1.02 | [21] 1.01 | [22] 1.08 | [23] 1.03 | [24] 1.02 | [25] 1.15 | [26] 0.997

Cc1cc(C(F)(F)F)n2nc(-c3ccc(C(C)(C)C)cc3)cc2n1
inactive: [3] 0.996 | [4] 1.02 | [1] 0.983 | [5] 0.965 | [6] 0.993 | [7] 1.01 | [2] 0.963 | [8] 1.01 | [9] 1.01 | [10] 0.994 | [11] 0.965 | [12] 1 | [13] 0.899 | [14] 0.964 | [15] 0.958 | [16] 0.999 | [17] 1.05 | S. cerevisiae deletion strains, locus YMR307W, strain GAS1, hits give low values 0.868 | [18] 1.01 | [19] 0.98 | [20] 0.988 | [21] 0.976 | [22] 0.984 | [23] 1.06 | [24] 0.902 | [25] 1.08 | [26] 0.986
